Holding throughout (conditions): mRNA level, 48 h; actives raise or lower the signal
Read-out in test [1]: Apoptosis regulator Bcl-2 (Homo sapiens) (UniProt P10415)
Put plainly: LTEA_HepaRG_BCL2: Life Technologies and Expression Analysis (LTEA) Assay for Bcl-2 gene using HepaRG (AID 2283475). The method in brief: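 Expression change of BCL2 mRNA in HepaRG after 48 h dosing, quantified by TaqMan qRT-PCR against three endogenous controls. Concentration-response used eight points up to 100 uM, vehicle 0.5% DMSO.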

Read-out in test [2]: Bcl-2 (BID) gene, BID (gene 637)
Put plainly: LTEA_HepaRG_BID: Life Technologies and Expression Analysis (LTEA) Assay for Bcl-2 (BID) gene using HepaRG (AID 2283476). The gist of the method: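 Gain or loss of BID expression is fitted relative to 0.5% DMSO vehicle. Human HepaRG liver cells received a 48 h chemical exposure over an eight-point concentration range.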

Read-out in another test: Caspase-3 (Homo sapiens) (UniProt P42574)
In words: LTEA_HepaRG_CASP3: Life Technologies and Expression Analysis (LTEA) Assay for cysteine-aspartic acid protease (CASP3) using HepaRG (AID 2283477). The gist of the method: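 HepaRG, 48 h exposure, 8 conc. (top 100 uM, half-log steps, duplicate), 0.5% DMSO vehicle; qRT-PCR of CASP3 transcript, housekeeping-normalised (ACTB/GAPDH/POLR2A); bidirectional curve fit vs DMSO baseline.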

Read-out in test [3]: Cytochrome P450 (CYP24A1), CYP24A1 (gene 1591)
Put plainly: LTEA_HepaRG_CYP24A1: Life Technologies and Expression Analysis (LTEA) Assay for Cytochrome P450 (CYP24A1) using HepaRG (AID 2283478). The gist of the method: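 qRT-PCR read-out: CYP24A1 transcript levels normalized to three housekeeping genes, bidirectional curve fits against 0.5% DMSO baseline. Human HepaRG cells treated 48 h with chemicals at eight concentrations from 100 uM in half-log steps.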

Read-out in test [4]: Cytochrome P450 (CYP1A2), CYP1A2 (gene 1544)
Put plainly: LTEA_HepaRG_CYP1A2: Life Technologies and Expression Analysis (LTEA) Assay for Cytochrome P450 (CYP1A2) using HepaRG (AID 2283479). The method in brief:
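HepaRG, 48 h exposure, top 100 uM, half-log 8-pt, 0.5% DMSO vehicle, duplicates. Readout: TaqMan qRT-PCR of CYP1A2 mRNA, housekeeping-normalized (ACTB/GAPDH/POLR2A). Gain/loss fit relative to DMSO baseline.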

Read-out in test [5]: cysteine-aspartic acid protease (CASP8), CASP8 (gene 841)
Put plainly: LTEA_HepaRG_CASP8: Life Technologies and Expression Analysis (LTEA) Assay for cysteine-aspartic acid protease (CASP8) using HepaRG (AID 2283480). The gist of the method:
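Differentiated human HepaRG cells, plated 48 h then switched to serum-free induction medium, were exposed in duplicate for 48 h to 8 half-log concentrations up to 100 uM in 0.5% DMSO. CASP8 mRNA was quantified by qRT-PCR, normalized to ACTB/GAPDH/POLR2A.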

Read-out in test [6]: Cytochrome P450 (CYP2B6), CYP2B6 (gene 1555)
Put plainly: LTEA_HepaRG_CYP2B6: Life Technologies and Expression Analysis (LTEA) Assay for Cytochrome P450 (CYP2B6) using HepaRG (AID 2283481). The method in brief: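 Read-out is CYP2B6 mRNA by TaqMan qRT-PCR, normalized to three housekeeping genes and fitted bidirectionally against 0.5% DMSO baseline. Human HepaRG cells received test chemicals for 48 h, top concentration 100 uM, half-log dilutions.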

Read-out in test [7]: Cytochrome P450 2C19 (Homo sapiens) (UniProt P33261)
In words: LTEA_HepaRG_CYP2C19: Life Technologies and Expression Analysis (LTEA) Assay for CYP2C19 using HepaRG (AID 2283482). The gist of the method: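 HepaRG, 48 h chemical exposure, 8-pt half-log series from 100 uM in 0.5% DMSO, duplicates. Readout: CYP2C19 mRNA by TaqMan qRT-PCR, housekeeping-normalized. Bidirectional fit vs DMSO baseline; phenobarbital 1mM as induction control.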

Read-out in a further test: CYP2C8 (gene 1558)
In words: LTEA_HepaRG_CYP2C8: Life Technologies and Expression Analysis (LTEA) Assay for CYP2C8 using HepaRG (AID 2283483). The gist of the method: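 Differentiated human HepaRG cells were exposed for 48 h in serum-free induction medium to eight half-log concentrations up to 100 uM in 0.5% DMSO, in duplicate. CYP2C8 mRNA was measured by TaqMan qRT-PCR, normalized to ACTB, GAPDH and POLR2A, and fitted bidirectionally against DMSO.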

Read-out in the next test: CYP2C9 (gene 1559)
Put plainly: LTEA_HepaRG_CYP2C9: Life Technologies and Expression Analysis (LTEA) Assay for CYP2C9 using HepaRG (AID 2283484). The gist of the method: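 Differentiated human HepaRG cells were exposed 48 h in serum-free induction medium to eight half-log concentrations up to 100 uM in 0.5% DMSO. CYP2C9 mRNA was measured by qRT-PCR, normalized to ACTB, GAPDH and POLR2A, and fitted bidirectionally against DMSO.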

The source made the active and inactive calls. Rule for the calls: active = hit-call score of the fitted dose curve at least 0.9, where 1 is the maximum; inactive = score below 0.9.

In general, AC50 refers to the concentration giving half of the maximal activity seen.

Chain of Apoptosis regulator Bcl-2 (Homo sapiens) (P10415 whole entry, looked up): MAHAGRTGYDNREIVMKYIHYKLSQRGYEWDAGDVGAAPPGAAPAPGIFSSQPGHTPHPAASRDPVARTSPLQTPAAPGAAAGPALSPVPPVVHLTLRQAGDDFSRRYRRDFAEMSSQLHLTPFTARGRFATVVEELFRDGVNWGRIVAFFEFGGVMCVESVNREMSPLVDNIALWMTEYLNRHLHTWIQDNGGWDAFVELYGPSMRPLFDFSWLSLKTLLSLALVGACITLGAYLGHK
Chain of Caspase-3 (Homo sapiens) (P42574 whole entry, looked up): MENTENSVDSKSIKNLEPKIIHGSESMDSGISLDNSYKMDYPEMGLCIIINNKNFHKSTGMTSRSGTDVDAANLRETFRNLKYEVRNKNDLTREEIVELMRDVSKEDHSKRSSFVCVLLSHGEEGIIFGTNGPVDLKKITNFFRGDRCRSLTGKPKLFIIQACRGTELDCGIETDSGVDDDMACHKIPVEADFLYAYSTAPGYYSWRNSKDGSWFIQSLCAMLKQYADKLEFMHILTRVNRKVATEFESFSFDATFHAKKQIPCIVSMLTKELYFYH
Chain of Cytochrome P450 2C19 (Homo sapiens) (P33261 whole entry, looked up): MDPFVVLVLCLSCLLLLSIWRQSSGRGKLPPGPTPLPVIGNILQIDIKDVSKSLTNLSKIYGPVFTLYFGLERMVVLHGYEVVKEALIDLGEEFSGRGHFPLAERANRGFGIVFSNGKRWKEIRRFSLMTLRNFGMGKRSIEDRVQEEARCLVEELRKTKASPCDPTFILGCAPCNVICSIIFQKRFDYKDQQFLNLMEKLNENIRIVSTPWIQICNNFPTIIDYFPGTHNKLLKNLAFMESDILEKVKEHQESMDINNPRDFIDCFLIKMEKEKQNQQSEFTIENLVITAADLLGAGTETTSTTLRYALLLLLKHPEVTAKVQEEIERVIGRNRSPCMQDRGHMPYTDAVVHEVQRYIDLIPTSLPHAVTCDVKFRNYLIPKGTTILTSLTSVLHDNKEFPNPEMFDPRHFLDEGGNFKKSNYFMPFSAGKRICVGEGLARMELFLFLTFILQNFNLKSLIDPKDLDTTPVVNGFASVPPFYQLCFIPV

Consider `CC(C)(O)C(=O)Nc1ccc([N+](=O)[O-])c(C(F)(F)F)c1`, for which the result (in [1]; in the test with Caspase-3 (Homo sapiens); in test [3]; in test [7]; in the test with CYP2C8 (gene 1558); with CYP2C9 (gene 1559)) was inactive. For the same molecule, the AC50 in test [2] is 0.0296 µM (active); in test [4], 0.0406 µM (active); in [5], 0.0142 µM (active); in [6], 44.3 µM (active).
Regarding `c1cc2ccc3cccc4ccc(c1)c2c34`, the result (in test [1]; in [2]; in the test with Caspase-3 (Homo sapiens); in test [3]; in test [5]; with CYP2C9 (gene 1559)) was inactive. In addition, the AC50 in test [4] is 50 µM (active); in test [6] it was 6.95 µM (active); in [7] it was 4.34 µM (active); with CYP2C8 (gene 1558), 4.67 µM (active).
For `CCCN(CCC)N=O`, the molecule was called inactive (in test [1]; in [2]; with Caspase-3 (Homo sapiens); in [3]; in test [4]; in test [5]). In addition, the molecule was classed as inactive (in test [7]; with CYP2C8 (gene 1558); in the test with CYP2C9 (gene 1559)). For the same molecule, the half-maximal activity concentration (AC50) in [6] is 11 µM (active).
As to `CCNc1nc(NC(C)C)nc(SC)n1`, the molecule was called inactive (in test [1]; in test [2]; with Caspase-3 (Homo sapiens); in [3]; in [4]; in [5]). The molecule was called inactive with CYP2C8 (gene 1558) and with CYP2C9 (gene 1559). The AC50 in [6] was 1.11 µM (active); in test [7] it was 2.45 µM (active).
Consider `O=C(O)C(F)(F)C(F)(F)C(F)(F)C(F)(F)C(F)(F)C(F)(F)C(F)(F)C(F)(F)F`, for which the AC50 in test [1] is 73.6 µM (active); in test [4] it was 83.6 µM (active); in [6] it was 82.4 µM (active); in test [7] it was 87.1 µM (active); with CYP2C8 (gene 1558), 80 µM (active); with CYP2C9 (gene 1559), 80.5 µM (active). Besides, the call (in test [2]; in the test with Caspase-3 (Homo sapiens); in test [3]; in test [5]) was inactive.
Consider `Nn1cnnc1`, for which the molecule was called inactive (in test [1]; in test [2]; with Caspase-3 (Homo sapiens); in test [3]; in [4]; in test [5]). The molecule was classed as inactive (in [6]; in test [7]; with CYP2C8 (gene 1558); with CYP2C9 (gene 1559)).
As to `CC(C)(c1ccccc1)c1ccc(O)cc1`, the molecule was called inactive (in [1]; in [2]; in the test with Caspase-3 (Homo sapiens); in [3]; in test [5]; in [7]). Further, the result with CYP2C8 (gene 1558) and in the test with CYP2C9 (gene 1559) was inactive. For the same molecule, the results for the AC50 in test [4] and in test [6] were 75.5 µM (active) and 11.8 µM (active), respectively.
For the molecule `Clc1ccc(C(Cl)(Cl)Cl)cc1`, the molecule was called inactive (in test [1]; in test [2]; with Caspase-3 (Homo sapiens); in [3]; in test [4]; in [5]). In addition, the outcome (in test [6]; in test [7]; with CYP2C8 (gene 1558); in the test with CYP2C9 (gene 1559)) was inactive.
Turning to `ClC1=C(Cl)[C@]2(Cl)[C@@H]3[C@@H]4C[C@@H]([C@H]5O[C@@H]45)[C@@H]3[C@@]1(Cl)C2(Cl)Cl`, the AC50 in test [1] is 50 µM (active); with Caspase-3 (Homo sapiens) it was 0.0261 µM (active); in test [6], 1.58 µM (active); in test [7], 12.3 µM (active). Also, the outcome (in test [2]; in test [3]; in [4]; in [5]; with CYP2C9 (gene 1559)) was inactive.
Consider `C=CC(N)=O`, for which the call (in test [1]; in test [2]; with Caspase-3 (Homo sapiens); in test [3]; in test [4]; in test [5]) was inactive. In addition, the molecule was classed as inactive (in test [6]; with CYP2C8 (gene 1558); with CYP2C9 (gene 1559)).
`Cc1ccccc1O`: the molecule was classed as inactive (in test [1]; in [2]; with Caspase-3 (Homo sapiens); in test [3]; in test [4]; in test [5]). The call (in [7]; in the test with CYP2C8 (gene 1558); with CYP2C9 (gene 1559)) was inactive. Further, in test [6], the concentration at half-maximal activity (AC50) is 24.4 µM (active).
Regarding `NS(=O)(=O)C(F)(F)C(F)(F)C(F)(F)C(F)(F)C(F)(F)C(F)(F)C(F)(F)C(F)(F)F`, the AC50 in [1] is 2.79 µM (active); with Caspase-3 (Homo sapiens), 3.73 µM (active); in test [4], 5 µM (active); in test [5], 12.9 µM (active); in [6], 9.56 µM (active); in test [7], 9.68 µM (active). For the same molecule, the results for the half-maximal activity concentration (AC50) with CYP2C8 (gene 1558) and with CYP2C9 (gene 1559) were 11.1 µM (active) and 12.7 µM (active), respectively. Further, the result in [2] and in test [3] was inactive.
Turning to `O=C(N[C@H]1CN2CCC1CC2)c1cc2ccoc2cn1`, the outcome (in test [1]; in test [2]; with Caspase-3 (Homo sapiens); in test [3]; in test [5]; in [7]) was inactive. The call with CYP2C8 (gene 1558) and in the test with CYP2C9 (gene 1559) was inactive. Further, the AC50 in test [4] and in [6] was 50 µM (active) in each case.
`CCC(C)c1cc([N+](=O)[O-])cc([N+](=O)[O-])c1O` (stereo not drawn): the AC50 in test [1] is 12.3 µM (active); in test [2], 2.42 µM (active); in test [4] it was 2.66 µM (active); in test [5], 4 µM (active); in test [6], 1.32 µM (active); in test [7], 2.12 µM (active). The AC50 was 2.6 µM (active) in the test with CYP2C8 (gene 1558) and 1.71 µM (active) with CYP2C9 (gene 1559). Further, the result (with Caspase-3 (Homo sapiens); in test [3]) was inactive.
With `Cc1cccc([N+](=O)[O-])c1`, the molecule was classed as inactive (in [1]; in test [2]; with Caspase-3 (Homo sapiens); in test [3]; in test [4]; in [5]). Besides, the molecule was called inactive (in [7]; with CYP2C8 (gene 1558); with CYP2C9 (gene 1559)). In addition, in [6], the AC50 is 8.74 µM (active).
Take `O=C(O)C(F)(F)C(F)(F)C(F)(F)C(F)(F)C(F)(F)C(F)(F)C(F)(F)C(F)(F)C(F)(F)F`: the molecule was classed as inactive in test [1] and in test [3]. The AC50 was 90.6 µM (active) in test [2]; 82.5 µM (active) in the test with Caspase-3 (Homo sapiens); 22.2 µM (active) in [4]; 86 µM (active) in test [5]; 80.1 µM (active) in [6]; 81.1 µM (active) in test [7]. Besides, the AC50 with CYP2C8 (gene 1558) was 76.6 µM (active); in the test with CYP2C9 (gene 1559), 74.2 µM (active).

The values above are taken from PubChem BioAssay (EPA / NIEHS).
